# Data from PubChem BioAssay (NCATS).
# Several values for one entry are separate records, joined by “and”; a condition that tells them apart may be missing. Identical values can stand only once. Results filed as inconclusive are left out. Values without a mark were called inactive. Activity calls are given as the source filed them. The call rests on the fitted dose curve; in most records, active means well fitted curve in the direction sought with a large enough effect; inconclusive means small, poorly fitted or top-dose-only effect, or another doubt; inactive means no such curve, though single readings can be large; an effect the other way counts as inactive or inconclusive.
# How the values were obtained:
# [1] = Viability qHTS for spleen associated tyrosine kinase inhibitor (SYKi) drug resistant MV4-11 cells (AID 1963824); further: nearly all actives have a fitted effect of over 35% in size; further: potency means the concentration at half of the fitted maximal effect
# Method in brief: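 SYK inhibitor-resistant MV4-11 AML cells, 500 per well, added to predispensed compounds and incubated 72 hr at 37 C, 5% CO2. Viability measured by CellTiter-Glo luminescence after 10 min at room temperature.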
# [2] = Quantitative highthroughput screen to assess conditional lethalithy of NOMO1 cells grown in RPMI1640 with untreated serum (RPMI+s) (AID 1963876);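 further: 100% = DMSO wells and 0% = empty wells without cells; nearly all actives have a fitted effect of over 35% in size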
# Method in brief: (§1)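 Each medium arm—HPLM with 10% dialyzed FBS, or RPMI1640 with 5 mM glucose and 10% untreated or dialyzed FBS—was screened against an 11-point, 3-fold compound titration for 48 h at 37 °C, with CellTiter-Glo luminescence as endpoint.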
# [3] = Quantitative highthroughput screen to assess conditional lethalithy of P12 Ichikawa cells grown in Human Plasma-Like Medium with dialyzed fetal bovine serum (HPLM+ds) (AID 1963879); settings: Potency: viability; further: series mostly up to about 46 µM; nearly all actives have a fitted effect of over 35% in size
# Method in brief: as §1
# [4] = Quantitative highthroughput screen to assess conditional lethalithy of SEM cells grown in Human Plasma-Like Medium with dialyzed fetal bovine serum (HPLM+ds) (AID 1963882); further: series mostly up to about 46 µM; nearly all actives have a fitted effect of over 35% in size
# Method in brief: as §1
# [5] = Quantitative highthroughput screen to assess conditional lethalithy of SEM cells grown in RPMI1640 with unreated serum (RPMI+s) (AID 1963883)
# Method in brief: as §1
# [6] = Cellular viability qHTS for adrenocortical cancer (ACC) cell line SW-13 (AID 1963989); settings: SW-13 ACC cells viability, CellTiter-Glo, 48 h; activity (max response): hits give low values;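 further: cells grown in serum-free medium with ITS supplement; on the % scale 0 is the no-effect control and ±100 the full control effect; nearly all actives have a fitted effect of over 65% in size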
# Method in brief: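 Compound titrations (up to 46 uM final, in DMSO) were applied to SW-13 cells for 48 h at 37C/5% CO2. Reading used CellTiter-Glo after 20 min at room temperature; fitted curves yielded IC50 and efficacy.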
# [7] = Cellular viability qHTS for adrenocortical cancer (ACC) cell line NCI-H295R (AID 1963990);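 further: 0% = DMSO only wells and -100% = full killing with cytotoxic reference compound; nearly all actives have a fitted effect of over 60% in size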
# Method in brief: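 Readout: CellTiter-Glo luminescence, 20 min RT. Exposure: 48 h, 37C/5% CO2. Cells: NCI-H295R, ITS-DMEM serum-free. Range: up to 46 uM. Analysis: 4PL fit, IC50 plus efficacy.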
# [8] = Quantitative highthroughput screen to assess conditional lethalithy of NOMO1 cells grown in Human Plasma-Like Medium with dialyzed fetal bovine serum (HPLM+ds) (AID 1963878)
# Method in brief: as §1
compound,measurement,setting,value
CC(=O)OC[C@]12C[C@H](OC(=O)CC(C)C)C(C)=C[C@H]1O[C@@H]1[C@H](O)[C@@H](O)[C@@]2(C)[C@]12CO2,Potency,[1],8.9 nM (active)
CC12CCC3C(CCC4(O)CC(O)CCC34C=O)C1(O)CCC2C1=CC(=O)OC1 (stereo not drawn),Potency,[1],231 nM (active)
COC(=O)C1(C)CCC(O)C2(C)c3cc(O)c(C(C)C)cc3C(O)C(OC(C)=O)C12 (stereo not drawn),Potency,[1],inactive
CN(C(=O)Cc1ccccc1)C(CN1CCCC1)c1ccccc1 (stereo not drawn),Potency,[1],inactive
CC(=O)C1CCC2C3CCC4C[C@@H](O)CCC4(C)C3CCC12C (stereo partly drawn),Potency,[1],14600 nM (active)
CC1=CC(=O)[C@@H](O)[C@]2(C)C3[C@@H](O)[C@@H]4OC(=O)[C@@H]([C@H]4C)[C@]3(C)C(=O)[C@H](O)[C@@H]12 (stereo partly drawn),Potency,[1],12800 nM (active)
CO[C@H]1[C@@H](O)[C@@H](C)O[C@@H](O[C@@H]2C=C3C(OC(C)=O)CC4(O)C(CC[C@]5(C)[C@@H](C6=CC(=O)OC6)CC[C@]45O)[C@@]3(C)CC2)[C@@H]1O (stereo partly drawn),Potency,[1],76.9 nM (active)
C[C@@H]1O[C@@H](O[C@H]2CC[C@@]3(C)C(CC[C@@H]4C3CC[C@]3(C)[C@@H](C5=CC(=O)OC5)CC[C@]43O)C2)[C@H](O)[C@H](O)[C@H]1O (stereo partly drawn),Potency,[1],200 nM (active)
CCCCCCC(C)(C)c1cc(O)c2c(c1)OC(C)(C)C1CC=C(CO)C[C@H]21 (stereo partly drawn),Potency,[1],1660 nM (active)
C[C@@H]1C[C@@H](O)[C@]2(O)O[C@@H]3C[C@@]4(C=O)C(CC[C@@H]5C4CC[C@]4(C)[C@@H](C6=CC(=O)OC6)CC[C@]54O)C[C@H]3O[C@@H]2O1 (stereo partly drawn),Potency,[1],31.7 nM (active)
C[C@]12CC[C@H](O[C@@H]3O[C@H](CO)[C@@H](O)[C@H](O)[C@H]3O)CC1CC[C@@H]1C2CC[C@]2(C)[C@@H](C3=CC(=O)OC3)CC[C@]12O (stereo partly drawn),Potency,[1],1780 nM (active)
C#CCO[C@H]1CN2CCC1CC2,Potency,[1],inactive
C[C@H]1O[C@@H](O[C@H]2CC[C@]3(CO)C4CC[C@]5(C)[C@@H](C6=CC(=O)OC6)CC[C@]5(O)[C@@H]4CC[C@H]3C2)[C@H](O)[C@H](O)[C@@H]1O[C@@H]1O[C@H](CO)[C@@H](O)[C@H](O)[C@H]1O (stereo partly drawn),Potency,[1],544 nM (active)
CCc1[nH]c2ccc(OC)cc2c1CCN(C)C,Potency,[1],inactive
C=C1[C@@H](C)C2[C@H](Cc3ccccc3)NC(=O)[C@@]23C(/C=C/C[C@H](C)C[C@@](C)(O)/C=C/[C@@H]3OC(C)=O)[C@@H]1O (stereo partly drawn),Potency,[1],920 nM (active)
Cc1sc2c(c1C)C(c1ccc(Cl)cc1)=NC(CC(=O)OC(C)(C)C)c1nnc(C)n1-2 (stereo not drawn),Potency,[1],116 nM (active)
CN1CCCCC1Cn1cc(C(=O)c2cc([N+](=O)[O-])ccc2I)c2ccccc21 (stereo not drawn),Potency,[1],10300 nM (active)
O=C1CN=C(c2cccc(Br)c2)c2oc3ccccc3c2N1,Potency,[1],7310 nM (active)
C=C1[C@@H](C)[C@H]2[C@H](Cc3ccccc3)NC(=O)[C@]23[C@H](OC(C)=O)/C=C/[C@](C)(O)C(=O)[C@@H](C)C/C=C/[C@H]3[C@@H]1O,Potency,[1],731 nM (active)
CC12CCC3C(C1)c1c(cc(O)c(C(=O)c4ccccc4)c1OC3(C)C)O2 (stereo not drawn),Potency,[1],14300 nM (active)
CN(C)[C@@H]1C(=O)C(C(N)=O)=C(O)[C@@]2(O)C(=O)C3=C(O)c4c(O)cccc4[C@@](C)(O)[C@H]3C[C@@H]12,Potency,[1],16600 nM (active)
same,Potency,[2],inactive
same,Potency,[3],inactive
same,Potency,[4],inactive
same,Potency,[5],inactive
same,activity (max response),[6],15% and 6.24%
same,Potency,[7],inactive
CC[C@@H]1/C=C/C=C/C[C@H](C)C(O)[C@](C)(O)C(=O)[C@H](C)C(O)[C@H](C)C(=O)[C@H](C)[C@@H](O)[C@H](C)/C=C/C(=O)O[C@H]2[C@@H](C)[C@@H](CC1)O[C@]1(O[C@H](C[C@H](C)O)[C@H](C)CC1=O)[C@@H]2C (stereo partly drawn),Potency,[1],12.3 nM (active)
Cc1cc(SCc2sc(-c3ccc(C(F)(F)F)c(F)c3)nc2C)ccc1OCC(=O)O,Potency,[1],18600 nM (active)
same,Potency,[2],inactive
same,Potency,[8],inactive
same,Potency,[3],inactive
same,Potency,[4],inactive
same,Potency,[5],inactive
same,activity (max response),[6],-20.9%
same,Potency,[7],inactive
CC1=CC2/C=C(\C)CCC(O)C(O)/C=C/C(=O)OC23C(=O)NC(CC(C)C)C3C1C (stereo not drawn),Potency,[1],7960 nM (active)
CCN1C[C@]2(OC(=O)c3ccccc3NC(C)=O)CC[C@H](OC)[C@@]34[C@@H]2C[C@@H]([C@@H]13)[C@@]1(O)C[C@H](OC)[C@H]2C[C@@H]4[C@]1(O)[C@H]2OC,Potency,[1],4110 nM (active)
